Out of some 53,000 sequences screened, about 3,700 (7%) were called active. Only a selection was taken, and actives are over-represented in it overall. Values without a mark were called inactive.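 Rule for the calls: active = gene knockdowns whose robust z-score for IL-1 alpha signal is at least 2 or at most -2, so actives lie on both sides; inactive = the rest.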

The nature of the assay: Components of the Cytosolic LPS Sensing Pathway: Gene Identification via Genome-wide siRNA Screen.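 Note: robust z of the log signal after scaling to non-targeting control siRNA wells of the plate.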 As to conditions: RAW264.7 macrophages, IL-1a HTRF, actives lie on both sides, screened at 100 nM (by protocol), cells primed 5 h with Pam3CSK4 first. The gist of the method:
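RAW264.7 mouse macrophages reverse-transfected with single siRNAs (100 nM final) for 48h, primed with Pam3CSK4 for 5 hours, then transfected with LipidA for 24 hour. Supernatant IL-1a read by HTRF; values normalized to negative-control median, log-transformed robust z-scores.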
Background: TR-FRET usually uses a lanthanide donor and a delayed reading to cut background.
With CCUGAUGGGUUACCUAUGCTT against Col25a1, the z-score was -0.379.

Turning to GCUGCUCAAUCGGAAAUACTT against Clk1, the z-score is -2.06 (active).

Take CCUGAUAAGCAAAUACGGCTT against Rep15: the z-score was -0.893.

Consider GGAUUUAGAUCACUUGGAGTT against Tmem68, for which the z-score is -0.811.

For GGAUGGGAUGAAAAUUGAATT against Papolg, the z-score is -0.566.

With CCAUUAAGAUCCGAAGUAUTT against Lrrc58, the z-score is -0.36.

As to GCAGCUAAGAAGACCACUATT against Zfp185, the z-score was 2.15 (active).

As to GGUGUAUACUGUGAAAUCATT against Notch1, the z-score is -0.319.

As to CCUGGACAAGCUAUACCUUTT against Cdc45, the z-score is 0.952.

Regarding GGAGCUUCUUGACCUCGUGTT against Frmd4a, the z-score is 0.184.

Turning to GGCUGUUCGUGCAAGCCUATT against Bahcc1, the z-score was 0.544.

Take GCCUUUUAUACAUGUUUGATT against B130024G19Rik: the z-score was -1.55.

Take GGCUAUGUUCACCUGUGGATT against Kbtbd12: the z-score is -2.66 (active).

CCAAGCUAGUCCUCAAGCUTT against Snapc2: the z-score was -1.16.

For GGAGUUGUAGUGAGGGUCATT against Fcgbp, the z-score was -0.971.

With GCAAGUACGCUGCUCUGUCTT against Eif4b, the z-score is 0.397.

GGUCGACAGUUAAAAUGAUTT against Bpifc: the z-score was -0.431.

As for GGGACUGGAACAAUAGAGGTT against BC030500, the z-score was 0.626.

In the case of GGGCACACCCAUGAAGACATT against Hnf1a, the z-score is 4.58 (active).

Take GCUUCAGCCAUUUCACCUUTT against Rnaseh2c: the z-score is 0.108.

On to GGAUUUGUCAUCCACUUCUTT against Sez6, for which the z-score is -1.79.

Take GGUACACUACAUGACUCAUTT against Sall4: the z-score was 2.35 (active).

GGUGGUUUUCAUGUUUCCCTT against Olfr574: the z-score was -1.48.

With GGUAGAGAUGUACAUUUGGTT against Chrdl2, the z-score is -1.72.

Take CCACCGGAUCGAAGACAGUTT against Tanc2: the z-score was -1.28.

On to GGAGAAGGACCAUCUAAAGTT against Cmah, for which the z-score is 0.901.

For GCCGGAACAUCCAGAAUAGTT against Cpeb2, the z-score is -0.644.

GCUUCUAAGCUUUAGAGGGTT against Rassf10: the z-score is -1.

With GGGCCUUCACAAUGUCCUUTT against Brca1, the z-score is 2.68 (active).

Consider CCUGUAUUUUACGAUCUUUTT against Best1, for which the z-score was 0.103.

For the sequence GCCUAUACAACCCUAUUGUTT against Kazn, the z-score is -0.879.

For the sequence GCCCUAGGAGGAACUGAGUTT against Olfr458, the z-score was -2.54 (active).

For GGGAAGUUAUAAUGGAAGUTT against Rps15a, the z-score was 2.46 (active).

For CCUUCUAGACACCAUACCCTT against Pidd1, the z-score is 0.259.

Take GGAUUCUGCUAGCAGUUCATT against Csn1s2a: the z-score was -0.477.

With GCCCAAUAGAAGCUGGAUGTT against Tex29, the z-score was -1.99.

For the sequence GGCCGGUUAGCUAAUCAGATT against Armc10, the z-score was 2.03 (active).

As for GGAGUUGGAUAUUCUAAAATT against B3gntl1, the z-score was -0.64.

As to GGAGCUCAUUAGCAAAUAUTT against Olfm5, the z-score was -0.859.

As for CCUGUGUGUGAAUCUCGUUTT against C1qb, the z-score is 1.11.

For CCAUCCUAGCUGUGGUAAGTT against Olfr554, the z-score was 1.32.

Consider GGAAGUUCCGUCGAUUUGATT against Cyp8b1, for which the z-score was -0.604.

As to GGAGCUCUGGCACUUUGUCTT against Gramd1b, the z-score was 0.37.

Take CGAAUACUUGAUGUCCAUGTT against Harbi1: the z-score was -2.16 (active).

Consider GGCACACACUGAUUUUUUUTT against Cops2, for which the z-score is 0.0987.

With CCGCUCUUUUACAGCUGGATT against Rsl1d1, the z-score was 1.99.

With GGAAAUGUUGCCGUUGUCCTT against Mfsd8, the z-score is 2.13 (active).

On to GCACAUUGUCUAGUAGUAATT against Zfp280d, for which the z-score is -0.622.

In the case of GGAAUGCUUAGUGAAAUUUTT against Ahctf1, the z-score was 0.481.

As to “CCCUUACAUCCAUCAACUATT against Dcbld2”, the z-score was -1.04.

As for CGAGAAUAUUCGCCCAACCTT against Erbb3, the z-score is 0.682.

On to GCCAGGAUCCAUCAAUUCCTT against Olfr376, for which the z-score is -1.84.

As to GACAAGUUCUCAAGUAUCCTT against 1110006O24Rik, the z-score is -2.02 (active).

For the sequence GGCUAAGCUGAAGAAGCACTT against Fam219b, the z-score was -0.326.

Turning to GGCUUCAUUCGUAGGCCAUTT against Smcr8, the z-score is 1.64.

In the case of GGUAGAGAACCAGAGGCAUTT against Ninj2, the z-score is -0.164.

Regarding GGACAAAUUUGCAUAGAUUTT against Rab10os, the z-score is 2.93 (active).

For GGUAUCCAGAUGAAAGAUGTT against Nlrp10, the z-score is -1.13.

With GGUGAAUGUGUGGAUUAUCTT against Itih2, the z-score is -0.684.

Turning to GGAUGGUCUGCUAUUACAUTT against Phf7, the z-score is 0.832.

For the sequence GGCAACAUGACAAUUGUGGTT against Olfr1215, the z-score is -0.00863.

For GCUCUCACCUUCAUUUGAATT against Tmem174, the z-score is -1.37.

With GCUCGAUGUGAACUGCUAGTT against Ankrd9, the z-score was 2.12 (active).

As to GGUUCCUAAGGAUGAACUUTT against Akr1c14, the z-score was -0.186.

For the sequence “GGAUUUCUUCUUAUGAUGATT against Khnyn”, the z-score was -1.21.

In the case of GGUGGUGGAGAAGAUAGGATT against Pax8, the z-score is -1.05.

Consider GGUGAAAAGAGAUUUGAAUTT against Sp4, for which the z-score was 0.587.

Regarding GGUUGUAACAAACAUACUCTT against Sstr4, the z-score was 2.99 (active).

On to GGUAAACCAAACAAAACCATT against Rpl35a, for which the z-score is 0.264.

(Values after PubChem BioAssay AID1508600 (Functional Genomics Laboratory (NCATS/FGL), 2020).)
